Several values for one entry are separate records, joined by “and”; a condition that tells them apart may be missing. Identical values can stand only once. Records with an inconclusive call do not appear. Activity calls are given as the source filed them. Unless noted, calls come from the whole dose curve.

Test [1] in a line: MultiTox-Fluor Cytotoxicity Assay - LYMP1-001 - Live Cells (AID 947; active = well fitted curve in the direction sought with a large enough effect; an effect the other way counts as inactive or inconclusive;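 note: 0% = DMSO only and full inhibition = tetraoctylammonium bromide control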).
Test [2] in a line: MultiTox-Fluor Cytotoxicity Assay - LYMP1-002 - Dead Cells (AID 960; active = well fitted curve in the direction sought with a large enough effect; an effect the other way counts as inactive or inconclusive;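 note: 0% = DMSO and 100% = tetraoctylammonium bromide; nearly all actives have a fitted effect of over 60% in size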). The method, boiled down: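 Dead-cell fluorescence (Ex/Em 485/520) after 16 h compound exposure at 37 C of LYMP1-002 lymphoblastoid cells in complete medium; AC50 by Hill equation, with data scaled between DMSO and 15 uM tetraoctylammonium bromide.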
The target of test [3] is Estrogen receptor (Homo sapiens) (UniProt P03372). The test is described as follows: qHTS assay for small molecule antagonists of estrogen receptor alpha signaling (AID 588513; active = well fitted curve in the direction sought with a large enough effect in the signal ratio, with a control signal flat, not every such curve was filed as active; the % refers to the signal ratio; note: % is set by controls: 0 for no effect and ±100 for the full control effect). In a few lines:
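Fluorescence from CCF4 substrate after 2 h at room temperature gave reporter activity; cells had been exposed to compound and 0.5nM 17-beta-estradiol for 18 h at 37 C. Hill-equation fitting yielded IC50 and maximal response.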
In general terms: qHTS replaces the single test concentration by a dilution series.

The target is the same in test [4]. Kind of test: qHTS assay for small molecule agonists of estrogen receptor alpha signaling (AID 588514).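 Note: 0% = vehicle only and 100% = reference agonist; nearly all actives have a fitted effect of over 70% in size.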 In a few lines: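 EC50 and efficacy came from Hill fits of beta-lactamase reporter signal (CCF4 dye, 2 h at room temperature) scaled between DMSO and 20 nM 17-beta-estradiol. Agonist mode: HEK293 ER-alpha-UAS-bla cells in charcoal/dextran-stripped serum medium, 18 h compound exposure at 37 C.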

The target in test [5] is Glucocorticoid receptor (Homo sapiens) (UniProt P04150). The test is described as follows: qHTS assay for small molecule agonists of glucocorticoid receptor signaling (AID 588532; active = well fitted curve in the direction sought with a large enough effect in the signal ratio, with a control signal flat; the % refers to the signal ratio;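 note: 100% = dexamethasone at 0.1 µM and 0% = DMSO only wells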). Particulars: HeLa MMTV-bla, beta-lactamase ratio, agonist, 18 h; stronger effect = higher value; percent of dexamethasone control, DMSO zero. In a few lines:
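Agonist-mode qHTS: GRE-driven beta-lactamase in HeLa cells exposed 18 h to titrated compounds (up to 92 uM), then CCF4 ratio read after 2 h at RT; Hill-fitted EC50, efficacy relative to 0.1 uM dexamethasone.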

For test [6], the target named is Peroxisome proliferator-activated receptor gamma (Homo sapiens) (UniProt P37231). The test is described as follows: qHTS assay for small molecule agonists of peroxisome proliferator-activated receptor gamma signaling (AID 588536; active = well fitted curve in the direction sought with a large enough effect in the signal ratio, with a control signal flat, not every such curve was filed as active; the % refers to the signal ratio;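 note: 0% = DMSO basal wells and 100% = rosiglitazone at 2 µM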). In a few lines:
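Cells were plated and held 6–6.5 h at 37 C, then compounds were added as a titration series. After a further 16 h, CCF4 dye was loaded for 2 h at room temperature and emission at 460/530 nm recorded.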

For test [7], the target named is Vitamin D3 receptor (Homo sapiens) (UniProt P11473). The test is described as follows: qHTS assay for small molecule antagonists of vitamin D receptor signaling (AID 588541).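 Note: receptor activated by calcitriol during compound treatment; series mostly up to about 77 µM; % is set by controls: 0 for no effect and ±100 for the full control effect.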 The method, boiled down: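 Antagonist-mode beta-lactamase reporter assay: HEK293T VDR-UAS-bla cells were exposed to titrated compound alongside 1-alpha,25-dihydroxyvitamin D3 at 3 nM final for 16 h. Values were normalized to the 50 nM agonist control and DMSO basal, with IC50 and efficacy from Hill equation fits.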

Test [8] shares this target. Kind of test: qHTS assay for small molecule agonists of vitamin D receptor signaling (AID 588543).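 Note: 0% = DMSO basal and 100% = reference agonist control.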 The method, boiled down: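 Reporter cells (HEK293T, VDR-UAS-bla) were seeded in medium with 2% charcoal-stripped serum and incubated 5 h, then compounds in concentration series were added for 16 h at 37 °C. Stimulation was scaled between DMSO basal and 50 nM 1α,25-dihydroxyvitamin D3.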

A short description of test [9]: qHTS assay for small molecule agonists of retinoid X receptor alpha signaling (AID 588544).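 For activation: 0% = DMSO basal wells and 100% = reference agonist.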 Particulars: HEK293T RXRa-UAS-bla, beta-lactamase reporter, 18 h; 530 nm emission.
Test [10] addresses Retinoic acid receptor RXR-alpha (Homo sapiens) (UniProt P19793). Described as above.
For test [11], the target named is Thyroid hormone receptor beta (Homo sapiens) (UniProt P10828). Kind of test: qHTS assay for small molecule antagonists of thyroid hormone receptor beta signaling (AID 588547; active = well fitted inhibition curve with a large enough effect in the signal ratio, with a control signal flat, not every such curve was filed as active; the % refers to the signal ratio;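 note: cells stimulated with 0.4 nM T3 agonist during compound exposure; series mostly up to about 77 µM; % is set by controls: 0 for no effect and ±100 for the full control effect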). Particulars: TR-UAS-bla HEK293, beta-lactamase ratio, antagonist mode, 18 h. The method, boiled down: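 Inhibition of T3-driven (0.4nM final) beta-lactamase reporter activity was measured over 0.59 nM to 92 uM compound after 18 h at 37 C. The cells were GripTite HEK293 TR-UAS-bla in charcoal/dextran-stripped serum, with CCF4 ratio read-out and IC50 from Hill fits.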

Test [12] addresses Voltage-gated inwardly rectifying potassium channel KCNH2 (Homo sapiens) (UniProt Q12809). The test is described as follows: qHTS Assay for Small Molecule Inhibitors of the Human hERG Channel Activity (AID 588834; active = well fitted curve in the direction sought with a large enough effect; an effect the other way counts as inactive or inconclusive;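 note: top concentration of the series differs between compounds; % is set by controls: 0 for no effect and ±100 for the full control effect; lower thallium flux fluorescence means stronger hERG block; nearly all actives have a fitted effect of over 50% in size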). The method, boiled down: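 Step 1: BacMam hERG transduction of U2OS, 4 hrs RT. Step 2: overnight 37 °C, plate 2000 cells/well, 4 hr. Step 3: FluxOR load, compound 10 min, stimulate, read fluorescence.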

Test [13] in a line: qHTS assay for small molecule activators of the p53 signaling pathway (AID 651743; active = well fitted activation curve with a large enough effect in the signal ratio, not every such curve was filed as active; the % refers to the signal ratio; note: series mostly up to about 92 µM; % of control where 0% means no effect). Particulars: HCT-116 p53RE-bla, beta-lactamase FRET ratio, 16 h; activation: stronger effect = higher value. The method, boiled down:
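After 16 hours compound treatment at 37 C, HCT-116 cells stably expressing p53RE-driven beta-lactamase were loaded with LiveBLAzer B/G FRET substrate for 2 hours at room temperature. Fluorescence intensity served as the p53 activation read-out.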

Test [14] can be described thus: qHTS assay for small molecule disruptors of the mitochondrial membrane potential - 1 hr assay (AID 651754). Note: % is set by controls: 0 for no effect and ±100 for the full control effect; nearly all actives have a fitted effect of over 35% in size. In a few lines:
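Mitochondrial potential in living HepG2 cells after 1 hr compound treatment at 37C was read with Mito-MPS dye added for a further 30 min. Red aggregate and green monomer fluorescence were measured; loss of potential leaves dye as cytoplasmic monomers.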

Test [15] addresses Tumor necrosis factor (Homo sapiens) (UniProt P01375). The test is described as follows: qHTS assay to identify small molecules that stimulate Tumor Necrosis Factor-alpha (TNF-alpha) secretion (AID 651757; active = well fitted curve in the direction sought with a large enough effect in the signal ratio; the % refers to the signal ratio; note: 0% is about no effect). The method, boiled down: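 Secreted TNF-alpha quantified by TR-FRET sandwich of two labeled anti-TNF-alpha antibodies, incubated 3 hr at room temperature. Preceded by 17 hr, 37 C compound treatment of THP-1 cells at 3000 cells/well.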

Test [16] in a line: qHTS assay for environmental chemicals that activate the Aryl hydrocarbon Receptor (AhR) signaling pathway (AID 651777; active = well fitted curve in the direction sought with a large enough effect; an effect the other way counts as inactive or inconclusive; note: % of control where 0% means no effect; nearly all actives have a fitted effect of over 15% in size). Particulars: 1A2-DRE human hepatoma cells, luciferase, 24 h; activation: stronger effect = higher value. In a few lines: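 Stable CYP1A2 promoter/DRE-luciferase human hepatoma line treated 24 hr; One-Glo luminescence, 30 min RT.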
The nature of test [17]: qHTS assay for small molecule agonists of the antioxidant response element (ARE) signaling pathway measured by Nrf2-dependant transcriptional activity (AID 720636; active = well fitted curve in the direction sought with a large enough effect in the repeat runs; an effect the other way counts as inactive or inconclusive;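 note: HepG2 cells with an ARE-driven luciferase reporter; % of control where 0% means no effect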). In a few lines:
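Reporter gene assay, HepG2 ARE-luc: 16 hr compound, 37 C, 5% CO2; read-out luciferase luminescence.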

Test [18] can be described thus: qHTS assay for small molecule antagonists of the retinoid-related orphan receptor gamma (ROR-gamma) signaling pathway - cell viability counter screen (AID 720652; active = well fitted curve in the direction sought with a large enough effect in the repeat runs; an effect the other way counts as inactive or inconclusive;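 note: series mostly up to about 92 µM; compound exposure lasted 16 hr before ATP read; % is set by controls: 0 for no effect and ±100 for the full control effect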). The method, boiled down: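 Cytotoxicity counter screen: intracellular ATP (CellTiter-Glo luminescence) measured in the doxycycline-induced CHO RORE-luciferase reporter line after 16 hr compound exposure at 37 C, 5% CO2.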

For test [19], the target named is Nuclear receptor subfamily 1 group I member 2 (Rattus norvegicus) (UniProt Q9R1A7). Kind of test: qHTS assay for small molecule activators of the rat pregnane X receptor (rPXR) signaling pathway (AID 651751; call rule not given here; note: 0% is about no effect). Particulars: rPXR reporter cells, luciferase (One-Glo), 24 h.
Test [20] is described as follows: qHTS assay for small molecule activators of the human pregnane X receptor (PXR) signaling pathway (AID 720659; call rule not given here; note: 0% is about no effect).

Sequence of Estrogen receptor (Homo sapiens) (P03372 whole entry, looked up): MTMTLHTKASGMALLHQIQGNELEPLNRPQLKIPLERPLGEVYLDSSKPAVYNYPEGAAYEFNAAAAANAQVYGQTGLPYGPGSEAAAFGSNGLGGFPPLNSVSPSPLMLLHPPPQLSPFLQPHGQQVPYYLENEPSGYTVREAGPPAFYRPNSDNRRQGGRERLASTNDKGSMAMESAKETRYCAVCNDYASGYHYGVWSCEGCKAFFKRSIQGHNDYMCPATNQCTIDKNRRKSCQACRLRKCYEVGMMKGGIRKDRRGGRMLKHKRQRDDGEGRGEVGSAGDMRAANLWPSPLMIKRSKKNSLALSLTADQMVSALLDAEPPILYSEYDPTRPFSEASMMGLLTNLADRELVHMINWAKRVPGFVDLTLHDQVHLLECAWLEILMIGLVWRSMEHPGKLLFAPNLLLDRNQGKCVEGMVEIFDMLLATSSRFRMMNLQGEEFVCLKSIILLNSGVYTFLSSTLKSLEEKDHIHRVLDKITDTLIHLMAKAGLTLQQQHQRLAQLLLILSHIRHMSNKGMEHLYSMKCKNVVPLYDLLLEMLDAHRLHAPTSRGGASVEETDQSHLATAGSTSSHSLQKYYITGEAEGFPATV
Sequence of Thyroid hormone receptor beta (Homo sapiens) (P10828 whole entry, looked up): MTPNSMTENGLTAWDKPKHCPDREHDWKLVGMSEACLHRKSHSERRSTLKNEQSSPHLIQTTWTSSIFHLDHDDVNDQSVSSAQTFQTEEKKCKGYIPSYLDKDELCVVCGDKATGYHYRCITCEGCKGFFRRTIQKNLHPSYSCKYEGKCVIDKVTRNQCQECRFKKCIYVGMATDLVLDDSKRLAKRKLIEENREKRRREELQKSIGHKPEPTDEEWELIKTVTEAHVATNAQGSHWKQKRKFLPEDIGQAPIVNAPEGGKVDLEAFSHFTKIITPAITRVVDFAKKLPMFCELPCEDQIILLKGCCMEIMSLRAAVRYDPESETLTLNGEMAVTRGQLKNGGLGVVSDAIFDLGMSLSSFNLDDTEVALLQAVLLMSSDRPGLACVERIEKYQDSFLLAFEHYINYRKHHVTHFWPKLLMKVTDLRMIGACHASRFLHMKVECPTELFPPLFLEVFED
Sequence of Retinoic acid receptor RXR-alpha (Homo sapiens) (P19793 whole entry, looked up): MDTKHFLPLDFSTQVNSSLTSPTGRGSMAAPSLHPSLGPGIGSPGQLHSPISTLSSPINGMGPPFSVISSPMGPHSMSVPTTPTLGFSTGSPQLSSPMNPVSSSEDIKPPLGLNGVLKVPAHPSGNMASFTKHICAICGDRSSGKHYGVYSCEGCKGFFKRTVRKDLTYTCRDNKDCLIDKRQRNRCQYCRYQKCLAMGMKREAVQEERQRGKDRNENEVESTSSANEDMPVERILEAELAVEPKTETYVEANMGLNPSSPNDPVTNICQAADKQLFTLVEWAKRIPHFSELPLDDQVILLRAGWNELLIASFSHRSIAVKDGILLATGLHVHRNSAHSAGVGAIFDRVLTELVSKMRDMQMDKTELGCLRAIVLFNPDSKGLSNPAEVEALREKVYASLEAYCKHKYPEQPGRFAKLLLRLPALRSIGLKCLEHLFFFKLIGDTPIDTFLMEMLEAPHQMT
Sequence of Voltage-gated inwardly rectifying potassium channel KCNH2 (Homo sapiens) (Q12809 whole entry, looked up): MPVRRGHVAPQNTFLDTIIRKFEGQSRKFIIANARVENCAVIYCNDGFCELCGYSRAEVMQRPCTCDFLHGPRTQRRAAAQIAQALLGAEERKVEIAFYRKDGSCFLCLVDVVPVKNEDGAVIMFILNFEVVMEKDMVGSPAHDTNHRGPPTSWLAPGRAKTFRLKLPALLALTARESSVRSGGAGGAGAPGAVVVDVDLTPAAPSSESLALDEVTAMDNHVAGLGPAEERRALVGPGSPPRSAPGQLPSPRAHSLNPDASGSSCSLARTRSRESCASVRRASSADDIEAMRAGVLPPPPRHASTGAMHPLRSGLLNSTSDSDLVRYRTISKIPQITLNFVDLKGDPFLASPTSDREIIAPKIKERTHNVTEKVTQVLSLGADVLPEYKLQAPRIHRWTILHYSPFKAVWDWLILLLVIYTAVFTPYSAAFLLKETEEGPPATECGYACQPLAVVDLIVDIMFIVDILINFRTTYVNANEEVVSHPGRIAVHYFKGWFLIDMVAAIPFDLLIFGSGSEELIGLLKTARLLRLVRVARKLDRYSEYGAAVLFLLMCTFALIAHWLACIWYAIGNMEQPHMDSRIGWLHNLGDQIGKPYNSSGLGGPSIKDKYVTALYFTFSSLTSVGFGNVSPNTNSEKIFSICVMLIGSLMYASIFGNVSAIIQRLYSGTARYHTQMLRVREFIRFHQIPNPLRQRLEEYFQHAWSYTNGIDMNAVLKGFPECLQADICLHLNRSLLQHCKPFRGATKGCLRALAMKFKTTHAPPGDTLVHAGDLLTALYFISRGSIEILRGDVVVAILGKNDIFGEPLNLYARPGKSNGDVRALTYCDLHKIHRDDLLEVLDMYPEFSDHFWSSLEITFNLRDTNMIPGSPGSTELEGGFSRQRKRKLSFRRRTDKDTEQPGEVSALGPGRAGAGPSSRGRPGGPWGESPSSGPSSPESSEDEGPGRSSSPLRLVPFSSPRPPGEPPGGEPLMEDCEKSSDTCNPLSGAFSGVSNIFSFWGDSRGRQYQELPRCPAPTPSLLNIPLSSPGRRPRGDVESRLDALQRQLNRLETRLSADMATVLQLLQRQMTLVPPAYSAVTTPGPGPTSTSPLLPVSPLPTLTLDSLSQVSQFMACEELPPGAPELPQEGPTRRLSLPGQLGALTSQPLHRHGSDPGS
Sequence of Nuclear receptor subfamily 1 group I member 2 (Rattus norvegicus) (Q9R1A7 whole entry, looked up): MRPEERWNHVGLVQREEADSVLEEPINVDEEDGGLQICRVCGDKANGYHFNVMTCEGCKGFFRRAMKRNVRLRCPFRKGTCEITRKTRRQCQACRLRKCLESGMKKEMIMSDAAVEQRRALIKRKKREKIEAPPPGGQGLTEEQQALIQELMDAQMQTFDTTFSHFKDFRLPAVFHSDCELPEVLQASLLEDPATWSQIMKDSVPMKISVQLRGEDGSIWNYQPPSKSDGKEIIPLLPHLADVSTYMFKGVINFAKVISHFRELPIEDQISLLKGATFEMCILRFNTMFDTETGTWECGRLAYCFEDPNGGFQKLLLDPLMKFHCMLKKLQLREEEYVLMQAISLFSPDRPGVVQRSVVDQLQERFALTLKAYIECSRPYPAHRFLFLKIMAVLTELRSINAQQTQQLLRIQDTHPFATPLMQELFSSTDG
Sequence of Peroxisome proliferator-activated receptor gamma (Homo sapiens) (P37231 whole entry, looked up): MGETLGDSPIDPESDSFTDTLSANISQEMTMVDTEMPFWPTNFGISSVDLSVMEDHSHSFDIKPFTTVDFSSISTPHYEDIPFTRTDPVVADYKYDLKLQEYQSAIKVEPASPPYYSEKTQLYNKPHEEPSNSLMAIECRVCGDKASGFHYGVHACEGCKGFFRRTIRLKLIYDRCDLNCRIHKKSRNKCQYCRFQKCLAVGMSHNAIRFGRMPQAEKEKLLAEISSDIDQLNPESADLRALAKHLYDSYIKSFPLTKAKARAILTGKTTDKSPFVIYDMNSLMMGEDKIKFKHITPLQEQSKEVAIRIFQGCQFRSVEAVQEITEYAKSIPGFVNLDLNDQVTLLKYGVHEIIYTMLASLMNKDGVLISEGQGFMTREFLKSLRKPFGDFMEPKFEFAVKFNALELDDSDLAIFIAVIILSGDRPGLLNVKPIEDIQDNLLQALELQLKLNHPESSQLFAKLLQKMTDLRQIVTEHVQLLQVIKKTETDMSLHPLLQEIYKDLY
Sequence of Vitamin D3 receptor (Homo sapiens) (P11473 whole entry, looked up): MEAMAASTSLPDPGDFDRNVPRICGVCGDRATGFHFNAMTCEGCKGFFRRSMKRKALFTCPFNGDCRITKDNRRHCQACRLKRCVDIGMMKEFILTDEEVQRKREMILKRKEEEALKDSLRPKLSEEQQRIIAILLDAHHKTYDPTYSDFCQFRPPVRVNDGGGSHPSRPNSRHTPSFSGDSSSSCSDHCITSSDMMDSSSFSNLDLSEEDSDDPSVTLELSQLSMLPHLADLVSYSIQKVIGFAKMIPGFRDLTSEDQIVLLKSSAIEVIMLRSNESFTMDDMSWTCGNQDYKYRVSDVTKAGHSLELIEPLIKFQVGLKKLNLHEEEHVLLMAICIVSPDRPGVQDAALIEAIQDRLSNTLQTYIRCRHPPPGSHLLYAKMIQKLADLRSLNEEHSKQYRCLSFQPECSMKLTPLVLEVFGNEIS
Sequence of Glucocorticoid receptor (Homo sapiens) (P04150 whole entry, looked up): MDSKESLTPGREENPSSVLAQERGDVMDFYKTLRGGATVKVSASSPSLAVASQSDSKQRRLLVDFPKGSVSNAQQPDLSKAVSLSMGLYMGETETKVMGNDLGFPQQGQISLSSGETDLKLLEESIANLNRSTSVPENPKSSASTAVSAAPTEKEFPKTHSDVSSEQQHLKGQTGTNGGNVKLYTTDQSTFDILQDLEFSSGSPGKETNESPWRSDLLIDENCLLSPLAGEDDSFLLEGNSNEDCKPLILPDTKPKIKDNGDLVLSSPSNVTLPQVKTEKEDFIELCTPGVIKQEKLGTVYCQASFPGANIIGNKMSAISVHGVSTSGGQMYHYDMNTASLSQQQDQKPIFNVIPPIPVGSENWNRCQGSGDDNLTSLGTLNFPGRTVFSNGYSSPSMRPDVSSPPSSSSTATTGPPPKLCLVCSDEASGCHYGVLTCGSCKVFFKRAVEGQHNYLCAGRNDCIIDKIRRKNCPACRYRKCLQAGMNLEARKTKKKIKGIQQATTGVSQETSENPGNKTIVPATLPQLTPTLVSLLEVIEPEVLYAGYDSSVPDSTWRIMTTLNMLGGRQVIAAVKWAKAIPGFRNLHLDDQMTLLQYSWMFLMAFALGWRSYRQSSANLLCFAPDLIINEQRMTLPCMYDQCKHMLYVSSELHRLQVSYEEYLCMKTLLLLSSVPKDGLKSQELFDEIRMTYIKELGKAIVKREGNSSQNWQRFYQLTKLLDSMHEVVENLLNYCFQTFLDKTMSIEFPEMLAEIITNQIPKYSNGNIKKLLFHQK

`C=Cc1ccccc1Cl`: the Potency result in [1], in test [2], in test [3], in [4], in test [12] and in [14] was “inactive” each time. The Potency entry in test [17] and in [18] was “inactive” throughout. Also, the activation was -0.22% (inactive) in test [5], -0.152% (inactive) in test [13] and -0.0962% (inactive) in test [16]. In addition, the call in test [6], in [7], in [8], in [10], in [15] and in [20] was inactive. Moreover, the max response in [9] is -6.66%; in test [19], 1.05% (inactive). Further, in test [11], the activity change % (negative = inhibition) was 9.88% (inactive).

For the compound `COC(=O)CCCCC(=O)OC`, the Potency entry in test [1], in test [2], in test [3], in test [4], in [12] and in test [14] was “inactive” in each case. Moreover, the Potency entry in test [17] and in test [18] was “inactive” each time. The activation in [5] was 7.61% (inactive) and 12.5% (inactive); in test [13], -0.0209% (inactive) and -1.5% (inactive); in test [16] it was 3.11% (inactive) and -1.77% (inactive) and 1.4% (inactive). Besides, the outcome in [6], in [7], in test [8], in [10], in [15] and in test [20] was inactive. The max response in test [9] is -8.22% and -17.2% and -16.7%; in [19], 5.4% (inactive) and -0.278% (inactive) and 0.834% (inactive). Besides, the activity change % (negative = inhibition) in test [11] was 22.1% (inactive) and -0.698% (inactive) and -15.8% (inactive).

As to `CC(C)=CCCC(C)CCO` (stereo not given), the Potency result in test [1], in test [2], in test [3], in test [4], in [12] and in [14] was “inactive” throughout. For the same compound, the Potency entry in [17] and in test [18] was “inactive” in each case. For the same compound, the activation in test [5] is 0.913% (inactive) and 4.62% (inactive); in [13], 0.545% (inactive) and -1.78% (inactive); in [16], -0.0827% (inactive) and -0.667% (inactive). Also, the outcome in test [6], in [10], in test [15] and in [20] was inactive. The max response in test [9] is -10.2% and -2.4%; in [19] it was -5.01% (inactive) and 0.846% (inactive). Further, the activity change % (negative = inhibition) in test [11] was -8.9% (inactive) and -1.71% (inactive).

As to `NC1=NC(S)C2N=CN=C2N1` (stereo not given), the activation was -9.94% (inactive) in test [5] and -2.51% (inactive) in test [16]. Also, the result in [7] and in test [8] was inactive. Besides, in test [11], the activity change % (negative = inhibition) is 18.1% (inactive). Also, the Potency result in test [12], in test [14] and in [17] was “inactive” each time. In addition, in test [19], the max response was -3.62% (inactive).

As to `CC1(C)CC(N=C=O)CC(C)(CN=C=O)C1` (stereo not given), the Potency entry in test [1], in [3], in [4], in test [12], in test [14] and in test [17] was “inactive” each time. In addition, in [18], the Potency entry was “inactive”. Moreover, the result in [6], in test [7], in test [8], in test [10], in test [15] and in [20] was inactive. The max response was 0.0281% and -13.4% in [9]; 1.05% (inactive) and -0.823% (inactive) in test [19]. The activity change % (negative = inhibition) in test [11] was 2.27% (inactive) and 3.24% (inactive). Further, the activation in [13] is 0.263% (inactive) and 0.482% (inactive); in [16] it was 2.53% (inactive) and -0.0427% (inactive).

Source of the values: PubChem BioAssay (NCATS).
